The source of these data is PubChem BioAssay.

Usually inhibition stands for the change of the read-out against control, counted positive when it falls.

Values without a mark were called inactive. The rule behind the calls is not given here.

In the test the target is Pantothenate synthetase (Mycobacterium tuberculosis (strain ATCC 25618 / H37Rv)) (UniProt P9WIL5). Put plainly: Recombinant Mtb pantothenate synthetase (PanC) inhibitors, coupled enzyme, confirmatory (AID 375).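 Note: 0% = full reaction with vehicle and 100% = no enzyme background.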 Particulars: coupled enzyme assay; at 10 µM, hits give high values.
Sequence of Pantothenate synthetase (Mycobacterium tuberculosis (strain ATCC 25618 / H37Rv)) (P9WIL5 whole entry, looked up): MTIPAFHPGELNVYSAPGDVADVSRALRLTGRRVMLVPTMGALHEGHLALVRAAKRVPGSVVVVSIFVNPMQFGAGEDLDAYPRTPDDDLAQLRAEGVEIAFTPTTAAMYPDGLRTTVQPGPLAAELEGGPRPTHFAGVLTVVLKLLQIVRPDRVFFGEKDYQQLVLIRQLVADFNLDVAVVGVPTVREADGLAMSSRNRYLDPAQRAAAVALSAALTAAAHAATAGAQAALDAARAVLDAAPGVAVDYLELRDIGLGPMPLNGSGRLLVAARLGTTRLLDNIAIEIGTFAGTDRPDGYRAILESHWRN
For the compound `COCCCN(Cc1ccccn1)S(=O)(=O)Cc1ccccc1`, the inhibition was 0%. With `CCCN(CCC)C(=O)CC(c1ccc(F)cc1)c1ccco1` (stereo not given), the inhibition is 1%.

Take `O=C(Cn1c(-c2cncs2)nc2ccccc21)NC1CCCC1`: the inhibition was 0%. As to `O=c1c2ccccc2cnn1-c1nc2ccccc2s1`, the inhibition is 0%. The figure for `CC(Oc1ccccc1)C(=O)N1CCCc2ccccc21` (stereo not given) is 0%. The same measure for `CCOc1ccc(-c2nc(C#N)c(N3CCN(C)CC3)o2)cc1`: 2%. Regarding `CCOC(=O)c1cc2c(=O)n3ccccc3nc2n(CCCOC)c1=NC(=O)C(C)(C)C`, the inhibition was 4%. Consider `CCOCC(=O)Nc1sc2c(c1C(=O)OCC)CCCC2`, for which the inhibition is 0%.

On to `Cn1c(=O)c2c(nc(NCc3ccc4c(c3)OCO4)n2Cc2ccccc2F)n(C)c1=O`, for which the inhibition is 3%. The same measure for `CCC(=O)Nc1ccc(NC(=O)c2cccc(OC)c2)nc1`: 0%; for `O=S(=O)(c1cccc2nsnc12)N1CCN(c2ncccn2)CC1`: 0%. The figure for `COc1ccc(OC)c(NC(=O)CSc2nc3ccccc3c(=O)n2CCNC(C)=O)c1` is 0%; for `Cc1cc(S(=O)(=O)N2CCN(c3ccccc3C)CC2)ccc1F` it is 5%; for `CCOC(=O)C1CCCN(C(=O)c2cc3c(=O)n4cccc(C)c4nc3n2C)C1` (stereo not given) it is 0%. The same measure for `COc1cccc(OC)c1C(=O)N1CCOCC1`: 12%. In the case of `CCOC(=O)C1CCN(C(=O)CN(Cc2ccccc2)S(C)(=O)=O)CC1`, the inhibition is 1%.

For `Cc1ccc(C(=O)N2CCN(C(=O)c3ccc(C)c(C)c3)C(C)C2)cc1C` (stereo not given), the inhibition was 7%.

For the compound `CCC(C)NC(=O)c1cc(CC(C)C)on1` (stereo not given), the inhibition is 2%. Turning to `COc1ccc(S(=O)(=O)NCc2ccc3c(c2)OCO3)cc1C(=O)O`, the inhibition is 5%.

For the compound `COC(=O)C1(C#N)C(c2ccccc2)C1(C(=O)OC)C(=O)OC` (stereo not given), the inhibition is 0%. In the case of `CC(=O)O[C@]1(C(C)=O)CC[C@H]2[C@@H]3C[C@H](C)C4=CC(=O)CC[C@]4(C)[C@H]3CC[C@@]21C`, the inhibition is 0%. Regarding `CCOC(=O)c1cc2sc(C)cc2n1C(C)C(=O)OCC` (stereo not given), the inhibition was 11%.

On to `Cc1ccc(Br)cc1S(=O)(=O)N1CCN(c2ccccc2)CC1`, for which the inhibition was 0%. Consider `COc1cc(/C=C/C(=O)CC(=O)/C=C/c2ccc(O)c(OC)c2)ccc1O`, for which the inhibition was 10%. As to `COc1ccc(NC(=O)CSc2nc(C)cc(C(F)(F)F)n2)cc1`, the inhibition is 0%. The same measure for `COC(=O)c1cc(-c2c(C)oc3cc(O)ccc3c2=O)c(C)o1`: 3%. Turning to `Cc1nnc(SCC(=O)N2CC(=O)Nc3ccccc32)n1-c1ccccc1`, the inhibition is 2%. Take `O=C(NCc1ccco1)C1CCN(C(=O)c2cc3sccc3n2Cc2ccc(F)cc2)CC1`: the inhibition is 5%.

As for `COc1ccc(CCNS(=O)(=O)c2ccc3oc(C(=O)O)c(C)c3c2)cc1OC`, the inhibition was 0%. The figure for `COc1ccc(N2CCN(Cc3nc(-c4ccc(Cl)cc4Cl)no3)CC2)cc1` is 6%; for `Fc1cc(F)c(F)c(SCCc2ccncc2)c1F` it is 0%.

As for `COc1ccc2cc3cc(C(=O)NCC4CCCO4)oc3nc2c1` (stereo not given), the inhibition was 3%. Consider `COC(=O)c1ccc2c(c1)nc(C)n2CCO`, for which the inhibition is 0%. Consider `Cc1cc(/C=N/n2cnnc2)c(C)n1-c1cccc(Cl)c1`, for which the inhibition is 0%. Take `Cc1ccc(-c2nnn(CC(=O)N(CC3CCCO3)C(C(=O)NC(C)(C)C)c3ccc(F)cc3)n2)o1` (stereo not given): the inhibition is 6%. In the case of `N#CC1=C(N)Oc2n[nH]c(-c3cccs3)c2C1c1cccs1` (stereo not given), the inhibition was 2%.

For the compound `CNC(=O)CN(c1ccc(C(C)C)cc1)S(C)(=O)=O`, the inhibition was 0%. The same measure for `COCCn1c(SCc2csc(-c3ccccc3)n2)nc2ccccc21`: 5%; for `CC(Oc1ccc(Br)cc1)C(=O)N1CCc2ccccc21` (stereo not given): 0%. The same measure for `O=C(c1cnc2n(c1=O)CCS2)N(C1CCCCC1)C1CCCCC1`: 0%.
